# Laboratory results from paper PMC10726135, “HNF4α isoforms regulate the circadian balance between carbohydrate and lipid metabolism in the liver”.
# The full ranking holds about 18,000 sequences; the median of “log2 normalized intensity” is about 0.39, and the highest 2% start at about 6.6. The sample as a whole holds a higher share of the highest values than the screen did.
# Target: T1, HNF4alpha2 (COS-7 nuclear extract) (Homo sapiens, UniProt P41235 1-474)
# T1 sequence: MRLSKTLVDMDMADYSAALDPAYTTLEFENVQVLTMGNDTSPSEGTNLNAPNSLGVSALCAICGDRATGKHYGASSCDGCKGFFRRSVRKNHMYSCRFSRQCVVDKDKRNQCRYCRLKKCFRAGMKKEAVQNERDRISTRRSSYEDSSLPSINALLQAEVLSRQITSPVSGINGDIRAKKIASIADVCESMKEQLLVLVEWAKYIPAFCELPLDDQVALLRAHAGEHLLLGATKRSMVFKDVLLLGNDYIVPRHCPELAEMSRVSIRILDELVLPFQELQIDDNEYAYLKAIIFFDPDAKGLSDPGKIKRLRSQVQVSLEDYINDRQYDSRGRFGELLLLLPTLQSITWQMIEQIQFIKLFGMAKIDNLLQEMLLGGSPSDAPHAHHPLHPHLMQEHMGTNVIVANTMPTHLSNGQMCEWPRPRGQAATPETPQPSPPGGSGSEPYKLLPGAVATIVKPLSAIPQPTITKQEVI
# Experiment: protein-binding microarray; COS-7 nuclear extract on double-stranded Agilent 4x180k PBM; binding buffer, salt, pH and temperature not given in the material; high values mean tight binding
# Conditions: chain copies: 2; label: 3' end of strand 1 on the slide; dsDNA, one strand shown
# Method in brief: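 Binding signal was defined as the normalized, background-corrected gProcessedSignal reported by Agilent software. It came from nuclear extracts of COS-7 cells transiently transfected with a human HNF4α isoform expression vector, applied to a custom Agilent SurePrint G3 4x180k array. That array held ~44,000 test sequences in quadruplicate as double-stranded ~60-nt oligonucleotides, and bound HNF4α was imaged at 2-µm resolution on an Agilent G2565CA scanner.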
row,Sequence,binding signal [log2 normalized intensity]
1,CCTTGCCCCACCCCCCACCCCAGAAGTATGGCCTAGGGAGATTAGAGTATCGGTCGA,6.2
2,CTCCTGACCTTTGGACTTGATAGAGTTTAAGCCTAGGGAGATTAGAGTATCGGTCGA,7.57
3,TTGCCCCTTTGACCCTCGGGCCTCCCTAGAGCCTAGGGAGATTAGAGTATCGGTCGA,3.97
4,GTGGACTTTGTCCTGTGGGCTGTAAAAATCGCCTAGGGAGATTAGAGTATCGGTCGA,5.03
5,TGGGAGACATTCCTTCAGCGTGAACTTTGAGCCTAGGGAGATTAGAGTATCGGTCGA,6.72
6,GTGGGAGAGCAAGGGTCAAGGGTCATTTGTGCCTAGGGAGATTAGAGTATCGGTCGA,6.7
7,CCCCCAGTGGAATGTGCCCTTTGACCTCTCGCCTAGGGAGATTAGAGTATCGGTCGA,9.72
8,CTGACCTCTTTTGGATTTTTCCATATCTGTGCCTAGGGAGATTAGAGTATCGGTCGA,1.74
9,GGCCTTTGGACCCAGACTGAATCACACTACGCCTAGGGAGATTAGAGTATCGGTCGA,3.76
10,ACTCCTTTGCTTATCTGATAAGTCCATACCGCCTAGGGAGATTAGAGTATCGGTCGA,1.53
11,CAAAGCCCCTTTCCACTCTACCGTCCTCCCGCCTAGGGAGATTAGAGTATCGGTCGA,1.91
12,GTATCTCTTCGCCTTGCTTATCTGGGAGGGGCCTAGGGAGATTAGAGTATCGGTCGA,-0.214
13,AAAGGGACTCATCTCCAAACGAGACTTTGGGCCTAGGGAGATTAGAGTATCGGTCGA,1.6
14,CTTGACGCTAACTTCCAGATCAAAGGACATGCCTAGGGAGATTAGAGTATCGGTCGA,0.608
15,CCTCCATTAACTAACCTTTGAACCAGATGGGCCTAGGGAGATTAGAGTATCGGTCGA,4.77
16,CTTACTTGGCATCATCAAACAAGATTTATCGCCTAGGGAGATTAGAGTATCGGTCGA,-0.732
17,TGACAAGCAAACACAAACTATGACCTTTGAGCCTAGGGAGATTAGAGTATCGGTCGA,8.49
18,GCCATCTGGTGGACTTTGCTCTGCTCATTTGCCTAGGGAGATTAGAGTATCGGTCGA,6.26
19,TTCATTCTTTAAGGACCACATCAAAGGTCAGCCTAGGGAGATTAGAGTATCGGTCGA,4.7
20,AAGGATCAAGGACCTGCTCTGGGGCTACCTGCCTAGGGAGATTAGAGTATCGGTCGA,-0.978
21,CAATGCCCCAGAAAGCCAGCAGGGGCTGCTGCCTAGGGAGATTAGAGTATCGGTCGA,-0.844
22,TCTTGACCAGGCAAGCTTGACCTTTGATCCGCCTAGGGAGATTAGAGTATCGGTCGA,10.2

row,Sequence,binding signal [log2 normalized intensity]
1,AAAGGTCATCGCACCGGCAGGGGAGAACTTGCCTAGGGAGATTAGAGTATCGGTCGA,0.284
2,ATCTTTGACCTGGAGCATGACCCTTTGCAGGCCTAGGGAGATTAGAGTATCGGTCGA,2.68
3,GCAGTGAGGGTGGGTTCAAAGGTCAGAAAAGCCTAGGGAGATTAGAGTATCGGTCGA,7.95
4,AGTTATATCTTACCTCCTTCTCCCCCATGCGCCTAGGGAGATTAGAGTATCGGTCGA,4.87
5,CTGGCTTTCATTCCACTGACTTGCAACCTTGCCTAGGGAGATTAGAGTATCGGTCGA,0.803
6,CAGATGTTTCTGCAAGCACACTGTCCTGCTGCCTAGGGAGATTAGAGTATCGGTCGA,-0.824
7,TTGGACTTTGACCTCCAAAATTATAAGTCAGCCTAGGGAGATTAGAGTATCGGTCGA,8.25
8,ACCTTTGCCCTTGACTTTTTGTGGGGGCAGGCCTAGGGAGATTAGAGTATCGGTCGA,2.38
9,ATGTGGTATTAACATGTAAATATGACCTTTGCCTAGGGAGATTAGAGTATCGGTCGA,7.12
10,TTATCTTACATGCCTTATCTGGTTCAAAGGGCCTAGGGAGATTAGAGTATCGGTCGA,2.9
11,CGACCTTTGCTCCCGACTCTGAGGCTCCATGCCTAGGGAGATTAGAGTATCGGTCGA,4.94
12,TATCAGTGTTGACCTCTGGACCTCATCTTCGCCTAGGGAGATTAGAGTATCGGTCGA,5.36
13,AGGAGATGTGGTGGACTTTAACGACCTTTGGCCTAGGGAGATTAGAGTATCGGTCGA,4.66
14,CCCTCTGAGTGTTTGACCTTTCACCCAGAAGCCTAGGGAGATTAGAGTATCGGTCGA,6.42
15,GAGGGATTTTCAGTATACTGACTTATCAGGGCCTAGGGAGATTAGAGTATCGGTCGA,0.535
16,CCATTTTGGACTTTGACCTCCAAAATTATAGCCTAGGGAGATTAGAGTATCGGTCGA,10.4
17,GACTGGAAGTTGCCCGAGCTGCCCTTTATCGCCTAGGGAGATTAGAGTATCGGTCGA,2.47
18,GGGGTCTGGTTTCTAGGTAGATAAGGGAGTGCCTAGGGAGATTAGAGTATCGGTCGA,1.29
19,CATGGACTTTGAACCAAGATATGCTAACATGCCTAGGGAGATTAGAGTATCGGTCGA,4.81
20,GTCCCAGGGCAAAGGTCACCAGCTAAGCTGGCCTAGGGAGATTAGAGTATCGGTCGA,5.83
21,AGTTTGCCACGGTCAGCAATGTGGACTTTGGCCTAGGGAGATTAGAGTATCGGTCGA,6.18
22,GCTCTAGACATCGACCTTTGTGGGCTTCAGGCCTAGGGAGATTAGAGTATCGGTCGA,2.69

row,Sequence,binding signal [log2 normalized intensity]
1,CTTGGGGTCAAAGTACATCCCCTAAAACATGCCTAGGGAGATTAGAGTATCGGTCGA,5.71
2,AGCCACCGCGCCCCGCCCCCAGTGCACCTTGCCTAGGGAGATTAGAGTATCGGTCGA,5.11
3,TGACAACTGAATGTGACCTTTTGGACCACAGCCTAGGGAGATTAGAGTATCGGTCGA,6.82
4,GTGCTGACCTCCTGTCTCATCCTGTGACCAGCCTAGGGAGATTAGAGTATCGGTCGA,1.42
5,ACTGCATTCCCTTTCTCCTCCCCTCCCCTCGCCTAGGGAGATTAGAGTATCGGTCGA,4.31
6,GGAAAGAACAGGTCAAAGGTCAGTTTCTTTGCCTAGGGAGATTAGAGTATCGGTCGA,7.28
7,GTGGGAGAAAGCTTTGGACTTTGGGCTGTGGCCTAGGGAGATTAGAGTATCGGTCGA,5.72
8,GTTAAAGTTGCCTGATGACAACTGAATGTGGCCTAGGGAGATTAGAGTATCGGTCGA,0.26
9,CTCCTGTTTGTATTCCTTGTCCTTGACCCTGCCTAGGGAGATTAGAGTATCGGTCGA,4.35
10,CTGTCACACTTGCCCTTTGCCCTCACTGGTGCCTAGGGAGATTAGAGTATCGGTCGA,7.1
11,GTCCCAGTAGATAACTTCAAGGAGCTCGGCGCCTAGGGAGATTAGAGTATCGGTCGA,-0.627
12,CTGCAGATTGACTCAGGCATTCTGACCTTTGCCTAGGGAGATTAGAGTATCGGTCGA,6.93
13,TTAGCTATTTGACCTTCGGCCTCAATTATAGCCTAGGGAGATTAGAGTATCGGTCGA,6.43
14,TGTCCCTCCTGACCTTTGGACTTGATAGAGGCCTAGGGAGATTAGAGTATCGGTCGA,9.11
15,CCATACCTCTTGCGTGTTATCTATGGAACAGCCTAGGGAGATTAGAGTATCGGTCGA,1.5
16,ACCTCCTGGGCCCAAGTGCTCCTCCCCATCGCCTAGGGAGATTAGAGTATCGGTCGA,3.37
17,TGGCCTGGGAACTTAGCGATTTGGAACCCAGCCTAGGGAGATTAGAGTATCGGTCGA,0.829
18,GTATCAGGGCTCAGGAATGTGGGGTCAACAGCCTAGGGAGATTAGAGTATCGGTCGA,2.99
19,GTTAAGTGAGTGGACTTTGGTCCTGGTCAGGCCTAGGGAGATTAGAGTATCGGTCGA,6.52
20,GGCTATACAATTCCAGCAAGGATGGGGGCAGCCTAGGGAGATTAGAGTATCGGTCGA,-0.832
21,TCATGGCTCACTGCACCTTGACCTCCTGGGGCCTAGGGAGATTAGAGTATCGGTCGA,4.99
22,AGGTCAAAGTGCAACTACAAGGAGCAGCCTGCCTAGGGAGATTAGAGTATCGGTCGA,3.48

row,Sequence,binding signal [log2 normalized intensity]
1,ATATGAAAGAGCCATGGACTGCTGACCTTTGCCTAGGGAGATTAGAGTATCGGTCGA,6.32
2,TGAACTTTGAACACCTCTTCTTTCTTCTCTGCCTAGGGAGATTAGAGTATCGGTCGA,3.92
3,AGTGGAATGTGCCCTTTGACCTCTCTCTCCGCCTAGGGAGATTAGAGTATCGGTCGA,7.71
4,ATTGGCCCTTTGACCTTTAATCAAGGGCTGGCCTAGGGAGATTAGAGTATCGGTCGA,5.08
5,AAGTTCAAGTAGATAAAATCAAACAGATGTGCCTAGGGAGATTAGAGTATCGGTCGA,1.02
6,CCCCCCACCCCACACACACACAGCATTCCAGCCTAGGGAGATTAGAGTATCGGTCGA,5.05
7,CTTTCATACGTTTAACAGTTCCTCCTGGAAGCCTAGGGAGATTAGAGTATCGGTCGA,1.18
8,GGAGAAGTTTTATGGCAGGGTCGGAATGTCGCCTAGGGAGATTAGAGTATCGGTCGA,1.55
9,GAGGCAGCAAGGTCAAAGTGCGTCCTGTGGGCCTAGGGAGATTAGAGTATCGGTCGA,3.92
10,CATTGGACCCTCCCAGCCAAACCCCACTCCGCCTAGGGAGATTAGAGTATCGGTCGA,5.01
11,ATCTTCCTCCCCCCTTGGCTACATGTTTGTGCCTAGGGAGATTAGAGTATCGGTCGA,3.7
12,CCATGGTAAGAACTACAGTTGACCTTTGAAGCCTAGGGAGATTAGAGTATCGGTCGA,7.38
13,GCCTGTCAGGCCCAGAAACACTGAACCTTGGCCTAGGGAGATTAGAGTATCGGTCGA,1.63
14,ATGAACTTTGACCCACCTACATTGATATTCGCCTAGGGAGATTAGAGTATCGGTCGA,4.81
15,CTTCTCCGCGGCGGGCCCTCGACCTTTGCCGCCTAGGGAGATTAGAGTATCGGTCGA,5.07
16,AATGATGATGACTTTTGACCCCAGGGGAAAGCCTAGGGAGATTAGAGTATCGGTCGA,5.51
17,GAAAAAGCTGACGCCCCACCCCCTCCACCCGCCTAGGGAGATTAGAGTATCGGTCGA,6.44
18,AGTTGGAAAATATTTCTCTGAACTTTGACCGCCTAGGGAGATTAGAGTATCGGTCGA,8.41
19,GAGACTTTGGACTTTGGACTTGGGACTTTCGCCTAGGGAGATTAGAGTATCGGTCGA,9.27
